A number with no mark means an inactive call. Activity calls are given as the source filed them.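 The calls were made as follows: active = inhibition above 50%; inactive = the rest.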

The nature of the test: HepG2 cytotoxicity, primary screen, cytotoxicity control for P. falciparum antimalarial project, cell-based, ATP luminescence (AID 2303).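 Also: 0% = DMSO wells and 100% = digitonin-killed cells.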 The settings on record: HepG2 viability, 24-48 h, at 10 µM, hits give high values.
One may read the inhibition as the drop in the measured response relative to a control, in per cent. For the compound `COc1cc2c(cc1C(F)(F)F)N(C(=O)Nc1cc(F)c(F)c(-c3cccnc3)c1)CC2`, the inhibition is 20%. As for `CCCn1cc2c(ccc3nc(N)nc(N)c32)n1`, the figure is 65% (active); as for `Oc1ccc2[nH]c(-c3cccs3)nc2c1CN1CCC(N2CCCC2)CC1`, 6%. With `CN1Cc2cc(NC(=O)/C=C/c3ccccc3Cl)ccc2C(C)(C)C1`, the inhibition is 12%. Next, `CN(C)CCOc1ccc2[nH]c(-c3cccc(OCc4ccccc4)c3)nc2c1C#N`: 48%; `O=C(NC1CCN(Cc2ccccc2O)C1)c1cccc(C(F)(F)F)c1` (centres undefined): -4%.

With `Cc1cc(NN=Cc2ccc(Cl)cc2)c2ccc(F)cc2n1`, the inhibition is 6%.

`O=C(CCCC(=O)Nc1ccc(C2=NCCN2)cc1)Nc1ccc(C2=NCCN2)cc1`: the inhibition is 3%.

For `O=C(NC1CCCCN(Cc2ccc3c(c2)OCCO3)C1)c1cc(-c2ccccc2F)cs1` (centres undefined), the inhibition was 8%.

Turning to `CC(=O)N1CCC(C(=O)Nc2ccc(-c3cccc(-c4nc5ccc(C(F)(F)F)cc5[nH]4)c3)cc2)CC1`, the inhibition was 82% (active). Next, `O=[N+]([O-])c1ccccc1C=NNc1c2c(nc3ccccc13)CCCC2`: -2%; `CCNc1cc(C(=O)N[C@@H](Cc2ccccc2)[C@H](O)CNCc2cccc(-n3ccnc3)c2)cc(N2CCCC2=O)c1`: 1%; `Cc1cccc2[nH]c(-c3ccc(-c4ccc(CN5CCC(C(N)=O)CC5)cc4)s3)nc12`: 4%. Regarding `Cc1cccc2[nH]c(-c3ccc(-c4cccc(C(=O)N5CCCCC5C(C)O)c4)s3)nc12` (centres undefined), the inhibition is 27%.

The record behind these values is PubChem BioAssay.
